Assay results from the supplement of paper PMC6555819.

Tests used:
Experiment in all cases: PBM binding z-score (relative to random genomic background probes); higher = stronger binding; sequences stand for … in GC…GCGATTGACAGCGTAGAATGAAGG
[1] = test system: FXR:RXRa (NR concentration 270 nM, RXRa partner concentration 90 nM)
Outline: (§1)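 Each nuclear receptor dimer, without ligand, was incubated for 1 h on custom Agilent 4×180K protein-binding microarrays. Binding was detected with antibodies against each partner (one per run), and scanned fluorescence was regression-normalized. The binding z-scores are referenced to random human genomic background probes.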

[2] = test system: LXRa:RXRa (NR concentration 270 nM, RXRa partner concentration 90 nM)
Outline: as §1

[3] = test system: LXRa homodimer (NR concentration 270 nM)
Outline: as §1

[4] = test system: LXRb:RXRa (NR concentration 270 nM, RXRa partner concentration 90 nM)
Outline: as §1

[5] = test system: LXRb homodimer (NR concentration 270 nM)
Outline: as §1

[6] = test system: PPARa:RXRa (NR concentration 270 nM, RXRa partner concentration 90 nM)
Outline: as §1

[7] = test system: PPARg:RXRa (NR concentration 180 nM, RXRa partner concentration 90 nM)
Outline: as §1

[8] = test system: PPARg:RXRa 270nM:90nM, anti-RXR (NR concentration 270 nM, RXRa partner concentration 90 nM)
Outline: as §1

[9] = test system: PPARg:RXRa 30nM:10nM, anti-RXR (NR concentration 30 nM, RXRa partner concentration 10 nM)
Outline: as §1

[10] = test system: PPARg:RXRa 90nM:30nM, anti-RXR (NR concentration 90 nM, RXRa partner concentration 30 nM)
Outline: as §1

[11] = test system: PPARg:RXRa DBDmut IVT, anti-RXR (DBD mutation: RXRa K156A/R161A, NR concentration 270 nM, RXRa partner concentration 90 nM)
Outline: as §1

[12] = test system: PPARg:RXRa IVT, anti-PPARg (NR concentration 270 nM, RXRa partner concentration 90 nM)
Outline: as §1

[13] = test system: PPARg DBDmut:RXRa IVT, anti-PPARg (DBD mutation: PPARg1 K132A/R137A, NR concentration 270 nM, RXRa partner concentration 90 nM)
Outline: as §1

[14] = test system: PPARg DBDmut IVT, anti-PPARg (DBD mutation: PPARg1 K132A/R137A, NR concentration 270 nM)
Outline: as §1

[15] = test system: PPARg homodimer (NR concentration 180 nM)
Outline: as §1

[16] = test system: PXR:RXRa (NR concentration 270 nM, RXRa partner concentration 90 nM)
Outline: as §1

[17] = test system: PXR homodimer (NR concentration 270 nM)
Outline: as §1

[18] = test system: RARa:RXR (NR concentration 270 nM, RXRa partner concentration 90 nM)
Outline: as §1

[19] = test system: RARa homodimer (NR concentration 270 nM)
Outline: as §1

[20] = test system: RARb:RXRa (NR concentration 270 nM, RXRa partner concentration 90 nM)
Outline: as §1

Sequence	PBM binding z-score [1]	PBM binding z-score [2]	PBM binding z-score [3]	PBM binding z-score [4]	PBM binding z-score [5]	PBM binding z-score [6]	PBM binding z-score [7]	PBM binding z-score [8]	PBM binding z-score [9]	PBM binding z-score [10]	PBM binding z-score [11]	PBM binding z-score [12]	PBM binding z-score [13]	PBM binding z-score [14]	PBM binding z-score [15]	PBM binding z-score [16]	PBM binding z-score [17]	PBM binding z-score [18]	PBM binding z-score [19]	PBM binding z-score [20]
ATCGAAAGGTCGAGGTGAGCATAGAGAAAGGGAA	4.16	3.42	-0.0507	2.7	0.363	4.61	3.46	3.8	1.66	2.84	0.593	2.74	0.675	0.756	1.39	2.2	-0.0822	3.17	0.169	4.27
CCTAGTTGGTCAGTAGGTCACACACCGGATATGA	1.75	1.75	1.22	1.64	0.533	3.62	4.58	4.46	2.18	3.85	4.79	5.74	0.241	0.396	3.06	1.68	0.364	2.76	2.47	2.91
CAGCCTAGGTCAGGCCCAGTATAGGAGGAACGTT	1.06	0.524	-0.444	0.0997	-0.815	1.45	0.633	0.673	-0.32	0.386	0.76	1.39	-0.686	-1.02	0.325	-0.0342	-0.609	0.588	-0.629	3.2
TGAATGAGGTTAAAGATCAGGGATCGTGGCGTCG	2.72	2.32	-0.45	1.43	0.3	4.23	5.54	6.39	4.69	6.83	2.1	3.36	0.927	0.328	2.57	1.75	-0.845	3.09	-0.37	1.85
AGTCAAAGTTCATCTAGGTAACGGAAGATATGCT	6.87	6.02	4.37	3.7	1.73	4.86	6.85	6.48	3.55	5.62	0.826	4.12	1.91	0.45	3.26	5.42	7.16	3.87	2.15	4.94
TCGAGTAGGTTAGTCGGGTCATTCAGCCAACATA	1.62	1.62	0.312	1.98	-0.941	3.14	1.39	2.4	1.36	1.95	2.57	3.67	-0.174	-0.903	1.13	2.57	1.01	2.77	-0.535	1.79
CCTGCTAGGTCAATGGTCACCTAAAGCAGCTCGC	3.09	2.46	0.104	1.86	-0.189	3.68	5.66	5.88	3.3	5.26	3.93	4.42	0.106	-0.848	1.21	1.24	-0.353	2.13	-0.122	3.96
CCTATTAGTTGACCTTAAGGGCAACCGAAGCTCG	6.12	4.18	2.42	4	1.3	4.75	1.81	3	1.29	2.42	1.43	2.7	1.27	0.764	3.46	4.4	1.93	5.12	2.39	3.64
AGAACGAGGGCACGCCGAGTTGATAGCAGAGTAG	0.906	0.551	-0.503	0.0965	-0.66	2.36	2.1	1.92	0.0797	0.871	3.84	4.08	0.68	-0.645	0.0729	1.38	0.119	0.82	-0.438	2.57
CCGACTAGGGCAAAGGTTACCATACTCAGTACGA	2.31	2.04	0.518	2.49	-0.304	6.31	11.2	8.96	9.02	9.62	5.49	6.42	0.866	0.896	2.04	2.23	-0.079	3.59	0.449	2.85
GCTGCTAGGTCAGCTTGGTCAGCTAACGGGTACG	1.35	0.704	-0.534	0.334	0.0113	1.22	0.479	0.718	-0.549	-0.0941	3.14	2.46	-1.08	-1.08	0.887	0.168	-0.979	0.718	-0.683	3.29
CTCGAAAGGTCGGTTGAGGTGAGTATACGGATAA	2.05	1.7	-0.0944	1.35	-0.0787	2.63	0.61	1.18	-0.156	0.663	-0.0424	0.699	0.597	-0.651	0.927	3.19	-0.354	3.13	0.103	2.98
AATACAGGGTCATCGTAAGCCAGAGTACGCACAG	7.41	6.05	2.24	4.69	1.14	6.1	6.63	5.96	2.84	4.83	2.67	4.15	1.58	1.04	1.65	4.05	1	4.6	0.623	4.43
